Results as given in the supplement of paper PMC12067926.
Values without a mark were called inactive.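 The calls were made as follows: active = growth AUC significantly below the DMSO wells by Dunnett test; inactive = the rest.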

test system: Community 10; experiment: relative growth (AUC of 72 h growth curve relative to DMSO control, dAUC) (ratio); higher = more growth (less inhibition), active = hit call of the paper; settings: 20 µM
Procedure: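 Environmental bacterial isolates (Iceland stream sediment and Silwood Park soil) and whole stream-sediment communities were grown in LB from a 1:100 dilution with each pesticide at 20 µM (1% DMSO). A600 was read hourly for 72 h and the area under a spline-fitted growth curve (AUC) was computed. dAUC is the mean AUC of 3 biological replicates divided by the mean AUC of the DMSO controls. Significance was tested by Dunnett's test against the DMSO control.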

SMILES	relative growth
CCNc1nc(Cl)nc(NC(C)C)n1	1.04
N#CC(CCc1ccc(Cl)cc1)(Cn1cncn1)c1ccccc1 (stereo not given)	1.09
CC(C1CC1)C(O)(Cn1cncn1)c1ccc(Cl)cc1 (stereo not given)	1.02
N#Cc1c(Cl)c(Cl)c(Cl)c(C#N)c1Cl	0.896
CC(C)N1C(=O)c2ccccc2NS1(=O)=O	0.86
N#CCNC(=O)c1cnccc1C(F)(F)F	0.928
CCCSP(=O)(OCC)Oc1ccc(Br)cc1Cl (stereo not given)	0.705
CC(C)OC(=O)Nc1cccc(Cl)c1	1.17
N#Cc1nn(-c2c(Cl)cc(C(F)(F)F)cc2Cl)c(N)c1[S+]([O-])C(F)(F)F (stereo not given)	1.05
CSc1nc(NC(C)C)nc(NC(C)C)n1	0.857
COc1ccc(C(=CC(=O)N2CCOCC2)c2ccc(Cl)cc2)cc1OC (mixture of isomers)	0.919
Cc1cc(C)nc(Nc2ccccc2)n1	1.07
CC1(C)C(C=C(Cl)Cl)C1C(=O)OC(C#N)c1cccc(Oc2ccccc2)c1 (stereo not given)	1.21
CC1(C)[C@H](C(=O)O[C@H](C#N)c2cccc(Oc3ccccc3)c2)[C@@H]1C=C(Br)Br	0.964
COC(=O)N(OC)c1ccccc1COc1ccn(-c2ccc(Cl)cc2)n1	0.903
CC(C)NC(=O)N1CC(=O)N(c2cc(Cl)cc(Cl)c2)C1=O	1.01
Clc1ccc(C(c2ccc(Cl)cc2)C(Cl)(Cl)Cl)cc1	0.832
O=C(O)CNCP(=O)(O)O	0.952
CN(C)C(CSS(=O)(=O)O)CSS(=O)(=O)O	0.835
CCN(CC)c1nc(C)cc(OP(=S)(OC)OC)n1	0.843

SMILES	relative growth
C[N+]1(C)CCCCC1	1.01
CN/C(=N/CC1CCOC1)N[N+](=O)[O-] (stereo not given)	0.953
CS(=O)(=O)c1ccc(C(=O)C2C(=O)CCCC2=O)c([N+](=O)[O-])c1	1.02
CCOCn1c(-c2ccc(Cl)cc2)c(C#N)c(Br)c1C(F)(F)F	0.934
CC1COC(Cn2cncn2)(c2ccc(Oc3ccc(Cl)cc3)cc2Cl)O1 (stereo not given)	0.896
COCC(=O)N(c1c(C)cccc1C)[C@H](C)C(=O)OC	0.999
Cc1ccc(/N=C/N(C)/C=N/c2ccc(C)cc2C)c(C)c1	0.922
COC(=O)N(C(=O)N1CO[C@@]2(C(=O)OC)Cc3cc(Cl)ccc3C2=N1)c1ccc(OC(F)(F)F)cc1	0.878
CCCCc1c(C)nc(NCC)nc1OS(=O)(=O)N(C)C	0.816
COP(=O)(NC(C)=O)SC (stereo not given)	0.781
CC(C)N1C(=O)N(c2ccccc2)CS/C1=N\C(C)(C)C	0.858
CCOC(=O)OC1=C(c2cc(C)ccc2C)C(=O)N[C@]12CC[C@@H](OC)CC2	0.945
CCc1cccc(C)c1N(C(=O)CCl)[C@@H](C)COC	0.929
COCC(C)N(C(=O)CCl)c1c(C)csc1C (stereo not given)	0.97
CC(C)(C)[C@@H](O)[C@H](Oc1ccc(Cl)cc1)n1cncn1	1.07
Nc1c([N+](=O)[O-])ccc(Oc2ccccc2)c1Cl	0.833
Fc1ccc(Oc2ccnc3cc(Cl)cc(Cl)c23)cc1	0.887
O=C1c2ccccc2C(=O)N1SC(Cl)(Cl)Cl	0.818
CCCC(Cn1cncn1)c1ccc(Cl)cc1Cl (stereo not given)	0.973
CC1(C)C(C(=O)OC(C#N)c2cccc(Oc3ccccc3)c2)C1(C)C (stereo not given)	0.908
